From the supplement of paper PMC8253809

What follows are molecules tested on DIPGX7 (H3.3 K27M diffuse intrinsic pontine glioma line) (assay: growth inhibition (% activity, log2 RLU normalised to DMSO / staurosporine); higher = more growth inhibition). Conditions: 33 µM.
Outline: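 The growth-inhibition value comes from CellTiter-Glo luminescence, log2-transformed, normalised per plate to % activity between solvent and positive control wells, and taken as the median over replicates. Treatment of pHGG cell lines and H9-derived neural stem cells with approved drugs was at a single final concentration of about 33 μM, in triplicate, for 7 days at 37 °C, 5% CO2.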

SMILES | growth inhibition [%]
Oc1ccc(/C=C/c2cc(O)cc(O)c2)cc1 | 4.05
CN1C2CCCC1CC(NC(=O)c1nn(C)c3ccccc13)C2 (stereo unspecified) | 0.448
CC(C)(C)c1nc(-c2cccc(NS(=O)(=O)c3c(F)cccc3F)c2F)c(-c2ccnc(N)n2)s1 | 2.8
CC(C)OC(=O)C(C)(C)Oc1ccc(C(=O)c2ccc(Cl)cc2)cc1 | 2.17
CC1CCc2cc(F)cc3c(=O)c(C(=O)O)cn1c23 (stereo unspecified) | 0.338
CC(=O)NC[C@H]1CN(c2ccc(N3CCOCC3)c(F)c2)C(=O)O1 | 0.521
O=C(O)c1ccccc1 | -0.546
Cc1ccnc2c1NC(=O)c1cccnc1N2C1CC1 | 0.516
Nc1nc2ccc(OC(F)(F)F)cc2s1 | 3.41
CCOC(=O)c1ncn2c1CN(C)C(=O)c1cc(F)ccc1-2 | 0.351
Nc1nccs1 | -0.134
Cn1ccnc1S | -1.31
N#C[C@@H]1C[C@@H]2C[C@@H]2N1C(=O)[C@@H](N)C12CC3CC(CC(O)(C3)C1)C2 | 1.21
CC(C)CC(N)=O | -0.469
COc1ccccc1OCC(O)COC(N)=O (stereo unspecified) | 0.111
CCCc1cc(=O)[nH]c(=S)[nH]1 | -0.794
CC1(C)O[C@@H]2C[C@H]3[C@@H]4CCC5=CC(=O)C=C[C@]5(C)[C@@]4(F)[C@@H](O)C[C@]3(C)[C@]2(C(=O)CO)O1 | -0.242
CN(C)CCOC(c1ccccc1)c1ccccc1 | -0.0174
CCOC(=O)c1c(CSc2ccccc2)n(C)c2cc(Br)c(O)c(CN(C)C)c12 | 3.04
CS(=O)(=O)c1ccc(C2=C(c3ccccc3)C(=O)OC2)cc1 | -1.9
Fc1ccc([C@@H]2CCNC[C@H]2COc2ccc3c(c2)OCO3)cc1 | 1.44
